The list is not random: actives were taken first. Their share in the collection is about 12%.
ALDH1A1 block = ALDH1A1 (human) enzyme inhibition. Purified ALDH1A1, NADH fluorescence, propionaldehyde substrate. P00352. Potency, µM (titrated, usually from 75.3 µM), without a hit: at the highest dose activity, negative = inhibition, most hits filed as inhibitors. 7.3% of 220,000 active. AID 1030; active means well fitted inhibition curve with a large enough effect, not every such curve was filed as active; inconclusive means small, poorly fitted or top-dose-only effect, or another doubt; inactive means no such curve, though single readings can be large or run the other way;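 further: plate controls were no enzyme wells and a reference inhibitor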
Target sequence (P00352 whole entry, looked up): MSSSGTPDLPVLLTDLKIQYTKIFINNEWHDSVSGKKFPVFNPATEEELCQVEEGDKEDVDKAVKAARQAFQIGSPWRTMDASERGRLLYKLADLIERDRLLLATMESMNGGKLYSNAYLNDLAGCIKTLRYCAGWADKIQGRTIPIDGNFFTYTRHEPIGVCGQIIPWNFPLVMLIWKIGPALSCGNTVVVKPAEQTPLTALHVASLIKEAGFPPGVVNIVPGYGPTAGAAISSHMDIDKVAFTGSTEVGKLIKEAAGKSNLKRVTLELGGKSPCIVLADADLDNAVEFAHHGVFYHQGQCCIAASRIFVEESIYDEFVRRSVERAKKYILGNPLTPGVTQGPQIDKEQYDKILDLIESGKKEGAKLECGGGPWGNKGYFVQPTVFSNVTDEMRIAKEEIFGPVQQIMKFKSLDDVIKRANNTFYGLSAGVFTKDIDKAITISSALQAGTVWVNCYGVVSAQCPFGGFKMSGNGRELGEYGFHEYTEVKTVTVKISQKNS
Gal4-VP16 FLuc = counter-screen for ROR gamma inhibitors: Gal4-VP16 reporter | 3.5% of 310,000 active | Drosophila S2 Gal4-VP16 UAS-luciferase, luminescence, 20 h | Potency, µM (highest dose often 53.6 µM), without a hit: at the top dose activity, negative = inhibition, most hits filed as inhibitors;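 further: Gal4-VP16 expression switched on by copper sulfate through the metallothionein promoter; nearly all actives have a fitted effect of over 50% in size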
PLK1 PBD block = blocks phosphopeptide binding to human PLK1 polo-box domain | AID 720504 | P53350 | Potency, µM, for inactives: max response, negative = inhibition, hits mostly inhibitors | 2.8% of 360,000 active | Plk1 PBD binding of FITC phosphopeptide, fluorescence polarization; further: series mostly up to about 57 µM; nearly all actives have a fitted effect of over 65% in size
Sfp PPTase inh = Sfp phosphopantetheinyl transferase inhibition; Q9F4F7; Biochemical Sfp PPTase activity, qHTS; Potency, µM, without a hit: largest response in the series, negative = inhibition, hits mostly inhibitors; 3.5% of 310,000 active;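 further: the enzyme is Sfp with the accession as filed and its product quenches rhodamine fluorescence; 0% = enzyme reaction without inhibitor and -100% = no enzyme wells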
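Sfp 15 nM + cpd, 15 min RT; start w/ rhodamine-CoA 5 uM, BHQ-2-YbbR 12.5 uM (final); 50 mM Hepes pH 7.6, 10 mM MgCl2, 0.01% NP-40, 0.01% BSA; read 525/598 nm at 0 and 30 min.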
RORgamma inh = blocks mouse ROR gamma transcriptional activity; Drosophila S2 Gal4-RORgamma UAS-luciferase reporter, 20 h; Potency, µM (highest dose often 53.6 µM), without a hit: at the highest dose activity change, negative = inhibition, hits mostly inhibitors; 5.4% of 310,000 active; further: nearly all actives have a fitted effect of over 60% in size
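Schneider cells (Drosophila), stable Gal4 DBD–ROR gamma + UAS-luc; 1 hr cmpd preincubation; Cu2+ induction 700 uM final; 20 hr ambient; luminescence.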
* = called active by the depositor; u = inconclusive; x = no result shown; [ ] = remark or other dose. Unless noted, the call rests on the fitted dose curve; in most records, active means well fitted curve in the direction sought with a large enough effect; inconclusive means small, poorly fitted or top-dose-only effect, or another doubt; inactive means no such curve, though single readings can be large; an effect the other way counts as inactive or inconclusive. Unless noted, on the % scale 0 is the no-effect control and ±100 the full control effect; potency means the concentration at half of the fitted maximal effect.

SMILES | ALDH1A1 block | Gal4-VP16 FLuc | PLK1 PBD block | Sfp PPTase inh | RORgamma inh
Clc1cccc(Cc2c(C3CCCCC3)nc3c4ccccc4ccn23)c1 | x | x | -1.5% | x | x
COC(=O)C(C(=O)OC)c1cc2c(cc1CNS(=O)(=O)c1ccc(C)cc1)OCO2 | x | x | -3.7% | x | x
COc1ccc(/C=N/n2c(-c3cccs3)n[nH]c2=S)cc1 | -8.7% | u | -20.7% | -29.7% | 2.82µM*
O=C(Nc1cccc(C(=O)O)c1)/C(=C\c1cccc([N+](=O)[O-])c1)NC(=O)c1ccc(Br)cc1 | x | x | 4.4% | x | x
CCOc1cc(CNC(C)(C)CO)cc(Br)c1OCc1ccc(Cl)cc1Cl | -1.8% | u | 2.4% | 44.7µM* | u
COCc1cc(=O)[nH]c(Nc2nc3ccccc3o2)n1 | 15.0% | u | -5.9% | u | 3.55µM*
O=C1C(Br)=C(c2ccccc2)C(c2ccccc2)=C1c1ccccc1 | x | x | 2.67µM* | x | x
CN1C(=O)/C(=C/c2ccccc2OCc2ccccc2)NC1=S | u | u | -1.9% | 10.4% | 7.08µM*
Cc1cc(-c2nn(-c3ccccc3F)cc2CN2CCC(C(N)=O)CC2)c(C)s1 | 2.0% | -4.1% | 6.5% | 6.4% | 0.8%
O=C(O)c1cccc(CN2CCCCC2)c1 | 14.8%[13.5 µM] | x | x | x | x
CCOC(=O)c1c(NC(=O)CSc2cccc[n+]2[O-])sc(C(=O)Nc2ccccc2)c1C | 28.2µM* | 4.8% | 2.5% | u | 8.9%
O=C(Nc1ccccc1)Nc1ccc2ncoc2c1 | -2.9% | 3.6% | -13.4% | -3.7% | -44.8%
Cc1nc(C)c(-c2csc(NCc3ccccc3)n2)s1 | u | -5.5% | -16.4% | 56.2µM* | -28.7%
c1cc(N2CCCC2)ccc1C(c1nnnn1C1CCCCC1)N1CCOCC1 (stereo not given) | 25.1µM* | -2.4% | -1.8% | u | -0.1%
COc1ccc(N2C(=O)/C(=C\c3ccco3)N=C2SCC(=O)NC(C)C)cc1Cl | 0.7% | u | 0.1% | -21.5% | u
COC(=O)c1nn(-c2ccc(OC)cc2)c(=O)cc1NN | -10.3% | -13.2% | -6.2% | 5.3% | -28.2%
CCc1nc(N2CCN(C(C)=O)CC2)c2c3c(sc2n1)CC(C(C)(C)C)CC3 (stereo not given) | x | u | 2.8% | -21.5% | u
COc1ccc(C(=O)O)cc1NC(=S)NC(=O)c1ccc(-c2ccc(Cl)cc2)o1 | u | 16.0% | u | u | -8.1%
O=C(/C=C/c1cccs1)NC(=S)NNC(=O)c1ccccc1O | u | 2.2% | -22.3% | 37.0% | u
O=C(Nc1cccc(Oc2ccccc2)c1)C1Cc2c(-c3ccccc3)ccnc2O1 (stereo not given) | x | x | -2.7% | x | x
CCOC(=O)C1=CCC(c2cccn2C(=O)OC(C)(C)C)N(S(=O)(=O)c2ccc(C)cc2)C1 (stereo not given) | x | x | -6.5% | x | x
CC1(C)CC(=O)C2=C(C1)N(Cc1ccco1)C(=O)C2(NC(=O)c1cccnc1)C(F)(F)F (stereo not given) | u | -11.2% | -9.7% | 22.4µM* | 1.4%
Cc1cc(C2=NNC(=NC3CC3)SC2)c(C)n1-c1ccccc1F | 8.91µM* | 0.708µM* | 26.7µM* | 44.7µM* | 1.12µM*
Cc1ccc(-c2cc(C(=O)NC3=NCCS3)c3cc(Br)ccc3n2)o1 | 0.112µM* | 14.1µM* | x | -91.9% | 7.94µM*
CC1CC(C)(C)CC2(C1)NC(=S)N(c1ccccc1)N2 (stereo not given) | 15.8µM* | u | -4.0% | u | 7.08µM*
SMILES | ALDH1A1 block | Gal4-VP16 FLuc | PLK1 PBD block | Sfp PPTase inh | RORgamma inh
C=CCNC(=S)N/N=C/c1ccc(-c2cccc([N+](=O)[O-])c2)o1 | -3.5% | 2.51µM* | -1.9% | 1.2% | 0.501µM*
CCOC(=O)CNC(=O)c1cc(-c2ccc3c(c2)OCCO3)oc1C | u | 13.3% | -5.2% | -9.7% | 2.5%
Cc1cc(C(=O)Nc2ccccc2C)c2ccccc2n1 | x | -4.8% | 0.6% | 5.4% | -22.1%
COc1cc(CN2CC(=O)N(c3cc(Cl)ccc3C)C2=S)cc(OC)c1OC | x | 6.0% | 15µM* | -4.9% | -14.9%
Cn1c(SCC(=O)Nc2ccccc2Br)nnc1-c1cnccn1 | x | -2.5% | -9.5% | 12.7% | -11.5%
COc1ccc2c(c1)CC/C(=C\C=C\c1ccccc1)C2=O | 28.2µM* | -15.0% | -25.7% | 28.2µM* | -18.5%
Cc1[nH]n2c(=O)c3c(nc2c1-c1ccc(F)cc1)CCCC3 | -12.4% | 1.7% | -19.0% | 23.5% | -20.2%

Source: PubChem
